Test results published in PubChem BioAssay (NCATS).
Inconclusive results are not listed. Values without a mark were called inactive. Calls follow the shape of the dose curve; as a rule, active = well fitted curve in the direction sought with a large enough effect in the signal ratio, with a control signal flat (not every such curve was filed as active); inconclusive = small, poorly fitted or top-dose-only effect, or effect the other way, or a change in a side signal; inactive = no such curve, though single readings can be large or run the other way; the % refers to the signal ratio.

Each compound was assayed against Tyrosine-protein phosphatase non-receptor type substrate 1 (Homo sapiens) + Leukocyte surface antigen CD47 (Homo sapiens) (UniProt P78324+Q08722) (assay: CD47-SIRPalpha protein protein interaction - LANCE assay qHTS validation (AID 1347057; also: 0% is about no effect)). Details: Recombinant CD47-His / biotin-SIRPalpha, TR-FRET ratio; series mostly up to 38.3 µM; activity change, negative = inhibition: at the top concentration.
Excerpt: SIRPalpha is a myeloid cell expressed immunomodulatory receptor that binds the tumor expressed immune checkpoint CD47. Therapeutic disruption of this interaction leads to immune-mediated tumor rejection. This assay was used to quantitate CD47-SIRPalpha binding biochemically and evaluate chemical libraries for novel CD47-SIRPalpha inhibitors. To recapitulate the biological interaction of CD47 and SIRPalpha, we designed expression constructs to produce their recombinant, soluble, extracellular interaction domains. CD47 was produced with an N-terminal 6His tag. SIRPalpha was produced with an N-terminal Avi-Tag for site-specific biotin incorporation. The CD47-SIRPalpha interaction was measured by TR-FRET using affinity tag linked reagents (anti-6His-Eu donor and streptavidin-APC acceptor). SIRPalpha without biotin incorporation was used as a positive control inhibitor.
PROTOCOL TABLE (as described by Miller, T. et al. 2019)
SEQUENCE No. (e.g., 1, 2, 3, etc.); […] (e.g., Cells, Incubation, Reagent, etc.); VALUE and DESCRIPTION.
1a. Reagent. 3 uL CD47-His (12.5 nM) and Anti-His Eu Donor reagent (3 nM) added to respective wells in Assay buffer; white/solid bottom high base, med bind 1536-well plates (Greiner 789075)
1b. Reagent. 2 uL Assay buffer negative control for background fluorescence
2. Reagent. 23 nL library compounds (7-pt, 1:4 intraplate titration series) or DMSO control transferred by Pin Tool
3. Centrifuge. Centrifuge plate for 30 s at 1000 RPM
4. Incubation.#Incubate reagents at room temperature for 30 min, protected from light
5. Reagent. 2 uL SIRPalpha-biotin (100 nM) in Assay buffer
6. Incubation.#Incubate reagents at room temperature for 30 min, protected from light
7. Reagent. 1 uL SAV-APC (26 nM) acceptor reagent added to respective wells
8. Centrifuge. Centrifuge plate for 30 s at 1000 RPM
9. Incubation. Incubate reagents at room temperature for 30 min, protected from light
10. Detector. Measure Top TR-FRET on EnVision (Eu/APC filter set); calculate ratio Ch1/Ch2
1. Assay buffer composition.#Phosphate buffered saline (PBS; 10 mM Phosphate, 137 mM NaCl, and 2.7 mM KCl; pH 7.4), 0.05% IGEPAL CA-630
2. 23nL of […] library compounds (7 plates) or DMSO vehicle control transferred to 9 Greiner white/solid bottom high base, TC plates in 7 interplate 1:5 titrations (see Yasgar, A. et al. 2008) with Pintool. Two of the 9 plates are DMSO-only in compound field at beginning and end of compound library-treated plates.
10. Detector settings#Mirror = LANCE/DELFIA Dual Enh; Ex. Filter = UV2[TRF] 320; Em. Filter = APC 665; 2nd Em. Filter = Europium 615; Measurement h = 6.5; Ex. light (%) = 100; Delay = 60 us; Window t = 100 us; No. Seq. windows = 1; Time between flashes = 2000us; No. of flashes = 100; No. of flashes for 2nd detector = 100; Calculation: "Ratio Ch1/Ch2"

Chain of Tyrosine-protein phosphatase non-receptor type substrate 1 (Homo sapiens) + Leukocyte surface antigen CD47 (Homo sapiens) (P78324 whole entry, looked up): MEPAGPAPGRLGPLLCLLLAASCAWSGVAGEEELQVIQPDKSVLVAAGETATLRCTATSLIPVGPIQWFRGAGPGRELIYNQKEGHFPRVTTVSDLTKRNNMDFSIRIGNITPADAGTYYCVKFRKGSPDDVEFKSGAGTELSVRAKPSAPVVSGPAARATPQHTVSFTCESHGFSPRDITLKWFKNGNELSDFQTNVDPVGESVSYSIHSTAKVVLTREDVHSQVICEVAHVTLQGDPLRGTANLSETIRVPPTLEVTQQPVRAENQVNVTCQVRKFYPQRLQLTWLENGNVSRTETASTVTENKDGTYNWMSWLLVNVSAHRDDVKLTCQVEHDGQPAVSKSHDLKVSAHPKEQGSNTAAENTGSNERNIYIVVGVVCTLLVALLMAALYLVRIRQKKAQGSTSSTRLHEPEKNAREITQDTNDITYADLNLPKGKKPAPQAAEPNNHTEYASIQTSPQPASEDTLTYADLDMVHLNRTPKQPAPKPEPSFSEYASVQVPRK
Chain of Tyrosine-protein phosphatase non-receptor type substrate 1 (Homo sapiens) + Leukocyte surface antigen CD47 (Homo sapiens) (Q08722 whole entry, looked up): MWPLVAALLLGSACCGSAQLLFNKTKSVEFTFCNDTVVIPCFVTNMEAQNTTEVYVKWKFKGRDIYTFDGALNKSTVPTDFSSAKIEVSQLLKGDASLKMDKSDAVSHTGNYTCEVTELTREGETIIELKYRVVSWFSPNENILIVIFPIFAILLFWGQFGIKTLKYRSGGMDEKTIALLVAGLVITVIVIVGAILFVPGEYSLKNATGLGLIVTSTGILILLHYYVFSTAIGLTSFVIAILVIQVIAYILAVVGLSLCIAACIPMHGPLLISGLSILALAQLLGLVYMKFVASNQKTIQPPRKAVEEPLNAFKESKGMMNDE

Row | SMILES | activity change, negative = inhibition
1 | Cc1[nH]c(=O)c(C#N)cc1-c1ccncc1 | 2.35%
2 | O=c1[nH]cnc2[nH]ncc12 | 0.915%
3 | O=NN(CCCl)C(=O)NCCCl | 0.143%
4 | Cc1ccccc1C(OCCN(C)C)c1ccccc1 (stereo not given) | 2.01%
5 | O=C(O)COCCN1CCN(C(c2ccccc2)c2ccc(Cl)cc2)CC1 (stereo not given) | -2.05%
6 | c1ccc([C@H]2CN3CCSC3=N2)cc1 | -0.557%
7 | CC(C)(C)NCC(O)c1ccc(O)c(CO)c1 (stereo not given) | -0.241%
8 | OC(CN1CCC(Cc2ccc(F)cc2)CC1)c1ccc(Cl)cc1 (stereo not given) | 0.791%
9 | O=C1CCc2cc(OCCCCc3nnnn3C3CCCCC3)ccc2N1 | 1.19%
10 | O=C(O)CCc1ccc(NCc2cccc(Oc3ccccc3)c2)cc1 | 0.22%
11 | Cn1cnc([N+](=O)[O-])c1Sc1ncnc2nc[nH]c12 | 1.8%
12 | Cc1cc2c(C(C)C)c(O)c(O)c(C=O)c2c(O)c1-c1c(C)cc2c(C(C)C)c(O)c(O)c(C=O)c2c1O | -0.0359%
13 | CC(=O)Oc1ccccc1C(=O)O | 0.929%
14 | C1COC(NC(C2CC2)C2CC2)=N1 | 1.85%
15 | OC(CCN1CCCCC1)(c1ccccc1)C1CC2C=CC1C2 (stereo not given) | 1.06%
16 | CCOC(=O)C1=C[C@]2(CC)CCCN3CCc4c(n1c1ccccc41)[C@@H]32 | 0.308%
17 | Cc1cnc(NC(=O)C2=C(O)c3ccccc3S(=O)(=O)N2C)s1 | 0.984%
18 | NC(N)=NC(=O)c1nc(Cl)c(N)nc1N | 0.319%
19 | N[C@@H]1CONC1=O | 2.36%
20 | Cc1[nH]c(=O)c(C#N)cc1-c1ccc2nccn2c1 | 1.98%

Row | SMILES | activity change, negative = inhibition
21 | CC(C)(Sc1ccc(CCN(CCCCC2CCCCC2)C(=O)NC2CCCCC2)cc1)C(=O)O | 0.453%
22 | NC[C@H](O)c1ccc(O)c(O)c1 | -0.705%
23 | Cc1oncc1C(=O)Nc1ccc(C(F)(F)F)cc1 | 1.87%
24 | CCCc1nn(C)c2c(=O)[nH]c(-c3cc(S(=O)(=O)N4CCN(C)CC4)ccc3OCC)nc12 | -1.96%
25 | CC(C)C[C@H](NC(=O)[C@@H](O)[C@H](N)Cc1ccccc1)C(=O)O | 0.835%
26 | Nc1ccc(S(=O)(=O)Nc2ccnn2-c2ccccc2)cc1 | 1.1%
27 | CNC[C@H](O)c1cccc(O)c1 | 1.01%
28 | CC(C)NCC(O)COc1ccc(COCCOC(C)C)cc1 (stereo not given) | -0.0879%
29 | O=c1n(CCCN2CCN(c3cccc(Cl)c3)CC2)nc2ccccn12 | 0.835%
30 | Cc1cn[nH]c1 | 0.968%
31 | CCCC(CCC)C(=O)O | 1.82%
32 | NNCCc1ccccc1 | 2.82%
33 | Nc1nc2ccc(OC(F)(F)F)cc2s1 | 1.34%
34 | O=C1CCC(N2C(=O)c3ccccc3C2=O)C(=O)N1 (stereo not given) | -0.488%
35 | NCCCC(N)(C(=O)O)C(F)F (stereo not given) | 0.714%
36 | Oc1ccc(C2CNCCc3c2cc(O)c(O)c3Cl)cc1 (stereo not given) | 0.89%
37 | NCCc1ccc(O)c(O)c1 | 0.541%
38 | Nc1nc2c(ncn2COCCO)c(=O)[nH]1 | 1.76%
39 | Clc1cccc(Cl)c1NC1=NCCN1 | 2.25%
40 | NS(=O)(=O)c1cc2c(cc1Cl)NC=NS2(=O)=O | 0.79%
